In PubChem BioAssay (EPA / NIEHS) one finds outcome and AC50 data, which are given here for 39 molecules.

Several values for one entry are separate records, joined by “and”; a condition that tells them apart may be missing. Equal values may be shown once. Records with an inconclusive call do not appear. Some structures have more than one record in an assay (separate samples or runs), and their calls can disagree. Activity calls are given as the source filed them. The calls were made as follows: active = hit-call score of the fitted dose curve at least 0.9, where 1 is the maximum; inconclusive = response in the unintended direction; inactive = score below 0.9.

As a reminder, the AC50 is the midpoint of the concentration-response curve, whichever way the signal moves.

This experiment is described as follows: TOX21_p53_BLA_p4_viability: Viability Assessment in the Tox21 HCT-116 p53 Agonism Beta-lactamase Assay, Phase 4 (AID 2283597).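 Also: hits lower the luminescence signal meaning cytotoxicity.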 The source says:
TOX21_p53_BLA_p4 is a cell-based, single-readout assay that uses HCT116, a human intestinal cell line, […] in a 1536-well plate.TOX21_p53_BLA_p4_viability is an assay readout measuring cellular ATP content and detected with CellTiter-Glo Luciferase-coupled ATP quantitation.TOX21_p53_BLA_p4_viability used a type of viability reporter where loss-of-signal activity can be used to understand changes in the cell viability. Furthermore, this assay endpoint can be referred to as a secondary readout, because this assay has produced multiple assay endpoints where this one serves a viability function. To generalize the intended target to other relatable targets, this assay endpoint is annotated to the cell cycle intended target family, where the subfamily is cytotoxicity.
Thawing Method: Place 14 mL of pre-warmed thaw medium into a 15 mL of conical tub. Remove the vial of cells to be thawed from liquid nitrogen and thaw rapidly by placing at 37C in a water bath with gentle agitation for 1-2 minutes. Decontaminate the vial by wiping with 70% ethanol before opening in a biological safety cabinet. Transfer the vial contents drop-wise into 14 mL of thaw medium in a sterile 15-mL conical tub. Centrifuge cells at 900 rpm for 4 minutes and resuspend in thaw medium. Transfer contents to the T75 tissue culture flask containing Thaw Medium and place flask in a humidified 37C/5% CO2 incubator. Switch to growth medium at first passage.Propagation Method: Aspirate medium, rinse once in DPBS, add 0.25% Trypsin/EDTA and swirl to coat the cell evenly. Add an equal volume of Growth Medium to inactivate Trypsin after 2-3 minutes incubation at 37C. Centrifuge cells at 900 rpm for 4 minutes and resuspend in growth medium. Cell should be passage or fed at least twice a week.Assay Protocol: Harvest cells from culture in growth medium and resuspend in assay medium. 2.2 Dispense 4000 cells/5 uL/well into 1536-well black/clear bottom plates using a Multidrop dispenser. After the cells were incubated at 37C for 5 hours, 23 nL of compounds dissolved in DMSO were transferred to the assay plate by a PinTool resulting in a 217-fold dilution. Incubate the plates for 16 hours at 37C, 5% CO2. Add 1 uL of 6X LiveBLAzer FRET B/G (CCF4-AM) Substrate Mixture to each well using a BioRAPTR dispenser and incubate the plates at room temperature for 2 hours. Measure fluorescence intensity at 460 and 530 nm emission and 405 nm excitation by an Envision detector. Data is expressed as the ratio of 460nm/530nm emissions. Add 4 uL of Cell-titer Glo to each well using BioRAPTR and incubate the plates at room temperature for […]. For cell viability readout that measures cytotoxicity, 4 ul/well of CellTiter-Glo reagent was added into the assay plates using a Flying Reagent Dispenser. After 30 min incubation at room temperature, the luminescence intensity in the plates was measured using a ViewLux plate reader.
On to `Nc1ccc(Cl)cc1Cl`, for which the outcome was inactive. On the same count and under the same terms, next, `O=C(O)c1cc2ccccc2nc1C(=O)O`: “inactive”; `COc1c2ccoc2cc2oc(=O)ccc12`: “inactive”.

As for `O=C1CC2CC1C1CCCC21` (stereo not given), the molecule was classed as inactive.

Consider `CC=C1CC2C=CC1C2` (stereo not given), for which the call was inactive.

For the molecule `CC1=CC[C@H]2C[C@@H]1C2(C)C`, the call was inactive. Turning to `CC(=O)Nc1nnc(S(N)(=O)=O)s1`, the molecule was called inactive. Same read-out and setting: next, `CCCCCCC1(C)CCC(=O)O1` (stereo not given): “inactive”; `C=C1C2CCC(C2)C1(C)C` (stereo not given): “inactive”; `CCN(Cc1cccc(S(=O)(=O)O)c1)c1ccc(C(=C2C=CC(=[N+](CC)Cc3cccc(S(=O)(=O)[O-])c3)C=C2)c2ccccc2)cc1`: “inactive”.

As to `CCC(Cc1ccccc1)(C(=O)c1ccc(N2CCOCC2)cc1)N(C)C` (stereo not given), the call was inactive.

For `NC(CO)(CO)CO`, the call was inactive. Same read-out and setting: the result for `CCCCCCCCCCC=CC#N` reads “inactive”.

With `N[C@H]1C(O)O[C@H](CO)[C@H](O)[C@@H]1O` (stereo not given in full), the outcome was inactive.

Take `Nc1ccc(-c2ccc(F)cc2)cc1`: the result was inactive. On the same count and under the same terms, the result for `O=C(C(Cl)Cl)N1CCOC12CCCCC2` reads “inactive”; that for `CC(=O)OC(C)C`, “inactive”; that for `CC1=CC[C@H](C(C)C)C=C1`, “inactive”. Same read-out and setting: next, `CC(C)(Oc1ccc(C2CC2(Cl)Cl)cc1)C(=O)O` (stereo not given): “inactive”; `O=C(O)Cc1c(Cl)ccc(Cl)c1Cl`: “inactive”. Still for that read-out and setting: next, `CC(CC=O)c1ccccc1` (stereo not given): “inactive”.

In the case of `Nc1ncn([C@@H]2O[C@H](CO)[C@@H](O)[C@H]2O)c(=O)n1`, the half-maximal activity concentration (AC50) was 1.15 µM (active) and 514 nM (active).

As to `O=P(O)(O)Oc1ccccc1`, the outcome was inactive. Same read-out and setting: the result for `CC(C)CCCC(C)CC=O` (stereo not given) reads “inactive”. For the molecule `c1ccc(CNCc2ccccc2)cc1`, the molecule was called inactive. In the case of `COc1cc(NC(=O)CC(C)=O)c(OC)cc1Cl`, the result was inactive and the AC50 is 31 µM (active).

On to `CCOC(=O)Cc1cccc2ccccc12`, for which the call was inactive. As to `O=C(O)c1ccccc1Nc1cccc(C(F)(F)F)c1`, the half-maximal activity concentration (AC50) was 22.7 µM (active) and 23 µM (active). In the case of `CNC(=S)N(C)C`, the result was inactive. For the molecule `C=C[C@](C)(O)CC[C@@H]1[C@@]2(C)CCCC(C)(C)[C@@H]2CC[C@@]1(C)O`, the AC50 is 15.8 µM (active).

For the molecule `CCCCCCCC/C=C\CCCCCCCC(=O)O`, the outcome was inactive.

For the molecule `O=C1OC(=O)c2cc(Oc3ccc4c(c3)C(=O)OC4=O)ccc21`, the call was inactive.

Turning to `Cc1cccc(C(=O)O)c1`, the molecule was called inactive. Turning to `CC(=O)[C@H]1[C@H](C#N)C[C@H]2[C@@H]3CC=C4C[C@@H](O)CC[C@]4(C)[C@H]3CC[C@@]21C`, the molecule was called inactive. `CC1OC1C1CCC2(C)OC2C1` (stereo not given): the molecule was classed as inactive. `Nc1ccc(N=Nc2ccccc2)c(N)n1`: the call was inactive. Still for that read-out and setting: the result for `CC(C)CC(O)Cc1ccccc1` (stereo not given) reads “inactive”. Still for that read-out and setting: the result for `CC=CC(=O)N(CC)c1ccccc1C` reads “inactive”; that for `CCCCC/C=C\C/C=C\CCCCCCCC(=O)OC`, “inactive”.
